Assay in all cases: NCI-60 one-dose screen, 48 h (100 = growth as untreated, 0 = no growth, -100 = all killed)
Common to all, as to conditions: 10 µM unless noted

Assay [1] has as its system HCT-15 colon.
Assay [2] deals with HT29 colon.
The subject of assay [3] is SNB-75 CNS.
Assay [4] has as its system SNB-19 CNS.
The subject of assay [5] is U251 CNS.
Assay [6] concerns PC-3 prostate.
The subject of assay [7] is SK-MEL-5 melanoma.
For assay [8], the system named is UACC-62 melanoma.
Assay [9] concerns LOX IMVI melanoma.
In assay [10] the test system is SK-MEL-28 melanoma.
Assay [11] concerns SK-MEL-2 melanoma.
The test system of assay [12] is EKVX NSCLC.
Assay [13] deals with SN12C renal.
Assay [14] relates to UO-31 renal.
Assay [15] deals with TK-10 renal.
In assay [16] the test system is CAKI-1 renal.
Assay [17] concerns A498 renal.
The test system of assay [18] is CCRF-CEM leukemia.
Assay [19] relates to MOLT-4 leukemia.
Assay [20] has as its system ACHN renal.

About 83,000 compounds went through this panel and 20% of them were active in at least one assay; those are over-represented in the sample as a whole.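 In brief: 96-well plates, 48 h treatment, single concentration, percent growth endpoint.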 Values without a mark were called inactive. Activity calls are given as the source filed them. The calls were made as follows: active = growth percent below 10; inactive = the rest.

As to `C[C@@H]1CC[C@@H]2[C@@H]1[C@H](OC(=O)/C=C/c1ccccc1)[C@]1(c3ccccc3)C[C@@H](NC(=O)CO)[C@@]2(C)O1`, the growth was 91.7% in assay [1]; 109% in [2]; 88% in assay [3]; 96.2% in [4]; 88.9% in assay [5]; 78.9% in assay [6]. Further, the growth is 97.9% in assay [7]; 71.7% in [8]; 96.1% in assay [9]; 103% in assay [10]; 107% in [11]; 90.2% in assay [12]. Also, the growth in assay [13] is 86.8%; in assay [14], 69.7%; in [15], 112%; in assay [16], 70.1%; in [17], -3.59% (active); in [18], 99.8%. The growth in assay [19] was 84%.

Consider `Cc1cccc(Cc2cnc(NC(=O)CCCOc3ccc(Cl)cc3)s2)c1`, for which the growth is 24.6% in assay [1]; 11.6% in [2]; 21.3% in assay [3]; 27.6% in [4]; 14% in assay [5]; 42.5% in assay [6]. Also, the growth in assay [7] was 30.7%; in [8], 32.4%; in assay [9] it was 35.6%; in assay [10], 58.4%; in assay [11] it was 67.2%; in assay [12] it was 41.4%. The growth in assay [13] is 34.9%; in assay [14], 19%; in [15], 38.3%; in assay [20], 12.1%; in [16] it was 27.1%; in assay [18], 16.3%. The growth in assay [19] is 40.1%.

Regarding `CN(Cc1ccccc1)c1nc(Cl)c(C2CC(c3ccc4c(c3)OCO4)=NN2c2cc(Cl)cc(Cl)c2)s1` (stereo not drawn), the growth in [1] is 98.7%; in [2], 97.8%; in assay [3], 78.5%; in [4], 106%; in assay [5], 98.1%; in assay [6], 93.5%. The growth is 97.4% in assay [7]; 96.6% in assay [8]; 96.6% in assay [9]; 99% in assay [10]; 101% in assay [11]; 95.1% in [12]. Besides, the growth in [13] is 99.1%; in [14] it was 87.5%; in assay [15], 119%; in assay [16] it was 84.3%; in assay [17], 115%; in [18] it was 97.1%. Besides, the growth in assay [19] is 107%.

Consider `COC(=O)N/N=C/c1c[n+]([O-])c2ccccc2[n+]1[O-]`, for which the growth in [1] was 106%; in [2] it was 106%; in assay [3], 100%; in assay [4], 104%; in [5] it was 96.6%; in assay [6], 86%. Further, the growth in assay [7] was 114%; in assay [8], 101%; in [9], 97.7%; in [10], 105%; in [11] it was 112%; in [12], 100%. The growth was 99.6% in assay [13]; 86.6% in [14]; 119% in assay [15]; 100% in [20]; 89.1% in [16]; 98% in assay [17]. The growth in assay [19] is 104%.

With `CN1C(=O)N(C)C2(c3ccccc3)N(CC(=O)Nc3ccccc3O)C(=O)NC12c1ccccc1` (stereo not drawn), the growth in assay [1] was 103%; in assay [2] it was 111%; in [3], 74.3%; in [4], 100%; in assay [5], 105%; in assay [6], 90.3%. Besides, the growth in assay [7] was 101%; in assay [8], 91%; in [9] it was 96.8%; in [10] it was 123%; in assay [11] it was 111%; in assay [12], 102%. For the same compound, the growth in [13] was 103%; in assay [14], 74.6%; in assay [15], 93.9%; in assay [16], 74.1%; in assay [17], 121%; in [18], 111%. For the same compound, in [19], the growth was 102%.

As for `Nc1n[nH]c2cccc(C#Cc3cccc(NC(=O)c4ccc(N5CCOCC5)c(C(F)(F)F)c4)c3)c12`, the growth in [1] is 8.44% (active); in assay [2], 3.29% (active); in [3] it was -25.6% (active); in assay [4] it was 26.1%; in assay [5], 16.6%; in assay [6], 1.76% (active). Further, the growth in assay [7] is 23.4%; in assay [8] it was -5.9% (active); in assay [9], -96.9% (active); in assay [10], 8.55% (active); in assay [11] it was -7.56% (active); in [12], 18.4%. For the same compound, the growth is 9.03% (active) in [13]; -31.7% (active) in assay [14]; 16.5% in assay [15]; -0.609% (active) in [20]; 9.52% (active) in assay [16]; 10.5% in assay [18]. Moreover, the growth in [19] is 7.67% (active).

`CC[C@H](C)[C@H](NC(=O)[C@@H](N)CCC(N)=O)C(=O)N[C@@H](Cc1ccc(O)cc1)C(=O)N[C@@H](CCCCN)C(=O)N[C@@H](CCCCN)C(=O)N[C@@H](Cc1ccc(O)cc1)C(=O)N[C@@H](CCCNC(=N)N)C(=O)N[C@H](C(=O)N[C@@H](Cc1c[nH]c2ccccc12)C(=O)N[C@@H](Cc1ccc(O)cc1)C(=O)N[C@@H](CCCNC(=N)N)C(=O)N[C@@H](CCCCN)C(=O)N[C@@H](C)C(=O)N[C@@H](Cc1c[nH]c2ccccc12)C(=O)N[C@@H](CCCCN)C(=O)N[C@H](C(=O)N[C@@H](CC(C)C)C(=O)NCC(=O)N[C@@H](CCCCN)C(=O)N[C@H](C(N)=O)C(C)C)C(C)C)[C@@H](C)O`: the growth was 4.9% (active) in [1]; 63.6% in [2]; 15.5% in assay [3]; 49.3% in assay [4]; 23.7% in assay [5]; -37% (active) in assay [6]. The growth in assay [7] was -38% (active); in assay [8], -71.2% (active); in [9], 69.8%; in assay [10], 16.3%; in assay [11], 43.3%; in [12], -34.5% (active). The growth in assay [13] is 12.4%; in assay [14], 76%; in assay [15] it was 8.22% (active); in [20], 65.6%; in assay [16] it was 7.94% (active); in [18], 5.19% (active). Besides, the growth in assay [19] is 52.9%.

The values above are taken from PubChem BioAssay (NCI).
